Sfp PPTase inh = blocks B. subtilis Sfp PPTase activity; AID 1490; Biochemical Sfp PPTase activity, qHTS; actives 3.5% (n = 310,000); Potency, µM, hits mostly inhibitors; Q9F4F7;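 further: the enzyme is Sfp with the accession as filed and its product quenches rhodamine fluorescence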
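Buffer: 50 mM Hepes-Na pH 7.6, 10 mM MgCl2, 0.01% Nonidet P-40, 0.01% BSA. Enzyme 15 nM, pre-exposed to compound 15 min; substrates then added and fluorescence change tracked over 30 min.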
G9a block = G9a (human) methyltransferase inhibition. AID 504332. G9a H3K9 monomethylation, AlphaScreen, 2 h. Q96KQ7. actives 8.8% (n = 350,000). Potency, µM (highest dose often 102 µM), usual class: inhibitors; further: nearly all actives have a fitted effect of over 75% in size
Target sequence (Q96KQ7 913-1193 limits assumed): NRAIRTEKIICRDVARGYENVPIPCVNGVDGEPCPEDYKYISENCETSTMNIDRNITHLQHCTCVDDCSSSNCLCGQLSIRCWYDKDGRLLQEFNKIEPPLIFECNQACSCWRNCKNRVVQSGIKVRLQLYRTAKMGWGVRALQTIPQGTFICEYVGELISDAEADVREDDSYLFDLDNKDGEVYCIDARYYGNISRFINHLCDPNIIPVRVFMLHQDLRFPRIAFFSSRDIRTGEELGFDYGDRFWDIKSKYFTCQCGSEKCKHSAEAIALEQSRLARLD
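AlphaScreen read-out: biotin-H3K9 peptide (500 nM) methylation by 20 nM enzyme with 20 uM SAM, 2 h at room temperature after 15 min compound preincubation; anti-monomethyl H3K9 antibody plus donor/acceptor beads, 10 min dark.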
ALOX12 inh = ALOX12 (human) lipoxygenase inhibition | P18054 | purified 12hLO, xylenol orange hydroperoxide absorbance | Potency, µM (series often up to 108 µM), actives largely listed as inhibitors | actives 1.1% (n = 580,000) | AID 1671190
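Hydroperoxide product was detected by ferrous iron/xylenol orange as the 573 to 405 nm absorbance ratio. Arachidonic acid at 40 uM (final) was turned over for 30 min at room temperature by 150 nM human 12hLO, pH 7.0 Hepes buffer, after 15 min compound preincubation.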
HP1b chromo inh = blocks HP1-beta chromodomain binding to methylated histone tails. AlphaScreen HP1-beta / biotin-H3K9me3 peptide binding. Potency, µM (titrated, usually from 114 µM), usual class: inhibitors. P83916. actives 0.56% (n = 390,000). AID 540317; further: nearly all actives have a fitted effect of over 70% in size
Target sequence (P83916 whole entry, looked up): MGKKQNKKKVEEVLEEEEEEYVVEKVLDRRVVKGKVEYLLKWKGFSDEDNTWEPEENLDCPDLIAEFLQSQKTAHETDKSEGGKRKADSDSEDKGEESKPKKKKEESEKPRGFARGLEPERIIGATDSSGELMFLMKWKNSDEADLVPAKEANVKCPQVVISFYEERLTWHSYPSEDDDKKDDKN
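AlphaScreen: HP1-beta (50 nM) preformed 30 min with biotin-H3(1-18)K9me3 peptide (50 nM) in PBS pH 7.4, 0.01% Tween-20. Compound added for 30 min at RT, then streptavidin donor/nickel chelate acceptor beads (10 ug/mL) for 30 min.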
BAZ2B inh = inhibitors of human BAZ2B bromodomain; AlphaScreen BAZ2B-H3K14Ac peptide displacement; Q9UIF8; Potency, µM (highest dose often 114 µM), usual class: inhibitors; actives 4.4% (n = 360,000); further: nearly all actives have a fitted effect of over 60% in size
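In this displacement format the biotinylated H3(5-23) peptide acetylated at Lys14 serves as ligand at 50 nM, with BAZ2B at 50 nM in PBS pH 7.4 containing 0.01% Tween-20. Donor and acceptor beads are 10 ug/mL final.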
JMJD2A Tudor inh = JMJD2A Tudor domain (human) inhibition | AlphaScreen JMJD2A-Tudor / H3K4me3 peptide binding | O75164 | AID 504339 | Potency, µM (series often up to 114 µM), hits mostly inhibitors | actives 4.4% (n = 390,000); further: nearly all actives have a fitted effect of over 50% in size
Hits are given with their value; i = inactive; ? = inconclusive; nt = not tested or not shown; [ ] = remark or other dose. A selection: hits, their analogues and other compounds. The true share with any hit is near 8.7%. The call rests on the fitted dose curve; in most records, active means well fitted curve in the direction sought with a large enough effect; inconclusive means small, poorly fitted or top-dose-only effect, or another doubt; inactive means no such curve, though single readings can be large; an effect the other way counts as inactive or inconclusive.

SMILES	Sfp PPTase inh	G9a block	ALOX12 inh	HP1b chromo inh	BAZ2B inh	JMJD2A Tudor inh
S=c1[nH]nc(Nc2cccc(Cl)c2)s1	40µM	1.4µM	?	i	i	i
Cc1ccc(SCC(=O)OCC(=O)N(CCC#N)c2ccccc2)cc1C	nt	56µM	i	i	i	?
Oc1cccc(O)c1	i	i[2.33 µM]	nt	nt	nt	nt
c1ccc2c(N3CCCCC3)nc(N3CCCCC3)nc2c1	?	i	i	i	i	i
Cc1ccn2c(-c3csc(NCc4ccco4)n3)c(C)nc2c1	?	45µM	i	i	?	100µM
CCOC(=O)C=C(C(=O)OCC)C(=O)OCC	17.8µM	12.6µM	i	?	i	i
C1CCC(n2nnnc2CN2CCCC2)CC1	i	i	i	i	i	i
Cc1cc2c(Nc3ccc(C(=O)O)cc3)ncnc2s1	i	nt	i	i	i	i
COC(=O)/C(C#N)=C1/C=Cc2ccccc2N1C	i	i	i	i	i	i
N#C/C(=C\c1ccccc1C(F)(F)F)C(=O)Nc1ccccc1	i	i	i	i	i	i
Cc1ccc(-c2nc3ccc(Br)cn3c2Cc2ccsc2)cc1	nt	nt	3.16µM	nt	nt	nt
COCCCn1c(=N)c(C(N)=S)cc2c(=O)n3cccc(C)c3nc21	nt	nt	?	i	nt	i
NC(=O)c1c(NC(=O)CSc2nnc(Cc3ccccc3)n2Cc2ccco2)sc2c1CCC2	i	40µM	i	i	i	?
CN(CCO)C(=O)COc1cc(O)c2c(=O)cc(-c3ccccc3)oc2c1	nt	nt	i	nt	nt	nt
Cc1nc(NCCOc2ccccc2)sc1C(=O)Nc1ccccc1	i	44.7µM	?	i	i	i
C#CCOCCOCCOCCNc1nc(N2CCN(C(=O)CCCCCCCCCCNC(=O)[C@H](CCCCN)n3cc(C[C@@H](C)CC)nn3)CC2)nc(N2CCN(C(=O)CCCCCCCCCCNC(=O)[C@H](CCCN=C(N)N)n3cc(C[C@@H](C)CC)nn3)CC2)n1	nt	i[2.33 µM]	nt	50.1µM	50.1µM	35.5µM
COc1cc(CNCc2ccccc2)ccc1OCC(O)c1ccccc1 (stereo not drawn)	i	11µM	i	i	?	20µM
COc1ccc(N2CCN(C(=O)c3cc4c(C)nc5ccccc5c4o3)CC2)cc1	i	50.1µM	i	?	i	56.2µM
C=CCC1NS(=O)(=O)OCC1NC(=O)OCC(Cl)(Cl)Cl (stereo not drawn)	i	i	i	i	i	i
Cc1cc(N2CCN(C(C(=O)O)c3c[nH]c4cc(Cl)ccc34)CC2)nc2ccccc12 (stereo not drawn)	nt	nt	18µM	nt	nt	nt
Cc1cc(-c2ccc(C(C)C)c(S(=O)(=O)NCc3ccco3)c2)on1	i	79µM	?	i	50µM	i
Clc1ccc2oc(-c3ccccc3)cc(=NCCCN3CCOCC3)c2c1	i	?	14µM	i	?	i
CCCNC(=O)Nc1ccccc1SC	i	40µM	i	i	i	i
COc1ccc(/C=C/C(=O)NC(=S)NNC(=O)c2cccs2)cc1OC	i	?	i	i	i	i
CC1SC(=NC(=O)c2ccncc2)NC1=O (stereo not drawn)	i	40µM	i	i	i	i
SMILES	Sfp PPTase inh	G9a block	ALOX12 inh	HP1b chromo inh	BAZ2B inh	JMJD2A Tudor inh
CCOc1ccc(C2c3c(oc4cc(C)c(C)cc4c3=O)C(=O)N2CCCN(C)C)cc1OC (stereo not drawn)	i	50.1µM	?	i	i	i
O=C(O)CCC(=O)N1Cc2ccccc2CC2(CCCCN2CC2CCOCC2)C1 (stereo not drawn)	nt	nt	i[6.33 µM]	nt	nt	nt
COCCOc1ccc(C(F)(F)F)cc1NC(=O)c1ccc(C)cc1	i	i	i	i	i	i
O=c1cc(O)nc(SC23CC4CC(CC(C4)C2)C3)[nH]1	i	44.7µM	?	i	i	i
Cc1ccc(-c2nc(N3CCOCC3)sc2C(=O)N2CCOCC2)cc1	i	i	i	i	i	i
Brc1ccc(CN2CCCCCC2)cc1	nt	nt	?	?	nt	28µM
COc1ccc(-c2onc(C)c2C(=O)NCCc2cccc(OC)c2)cc1	nt	nt	i	nt	nt	nt
Cc1cc(-c2n[nH]c(=S)n2/N=C/c2cccs2)n[nH]1	i	0.35µM	?	i	i	6.3µM

Compound activity: PubChem BioAssay, National Center for Advancing Translational Sciences (NCATS)
